Targets with a hit are over-represented here; the source holds about 8,800 in all. About 0.5% of all pairs of compound and target were hits.
Assays:
Assay in all cases: log2 fold change, soluble protein after heating vs DMSO (PISA); higher = thermal stabilisation; K562 lysate, 10 uM; active = over 0.2 and 3.5 SD of the protein, either way, in both replicates (recomputed)
vemurafenib = compound: CCCS(=O)(=O)Nc1ccc(F)c(C(=O)c2c[nH]c3ncc(-c4ccc(Cl)cc4)cc23)c1F [vemurafenib]
Outline: (§1)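 Log-two fold change in thermal stability relative to solvent controls is reported from duplicates. For each sample, crude K562 extract from dounce-homogenised pellets in PBS pH 7.4 with 1 mM MgCl2, at 1 mg/mL protein, was treated with 10 μM compound for 30 min. Aliquots heated for 3 min across 48°C-58°C were pooled, brought to 0.5% NP-40 at 4°C and cleared at 21,000xg for 90 min. The supernatant was quantified by TMTpro 16plex LC-MS/MS with channel sums equalised.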

[1] = compound: CCCS(=O)(=O)Nc1ccc(F)c(C(=O)c2c[nH]c3ncc(Cl)cc23)c1F
Outline: as §1

barasertib = compound: CCN(CCCOc1ccc2c(Nc3cc(CC(=O)Nc4cccc(F)c4)[nH]n3)ncnc2c1)CCOP(=O)(O)O [barasertib]
Outline: as §1

[2] = compound: CC[C@@H]1C(=O)N(C)c2cnc(Nc3ccc(C(=O)NC4CCN(C)CC4)cc3OC)nc2N1C1CCCC1
Outline: as §1

volasertib = compound: CC[C@@H]1C(=O)N(C)c2cnc(Nc3ccc(C(=O)N[C@H]4CC[C@H](N5CCN(CC6CC6)CC5)CC4)cc3OC)nc2N1C(C)C [volasertib]
Outline: as §1

[3] = compound: CCn1c(C(=O)N(C2CC2)C2CC2)cc2c3c(ncn3C)c(Nc3cc(C)n(C)n3)nc21
Outline: as §1

[4] = compound: CCn1cc(-c2ccnc3[nH]c(-c4cccc(CN(C)C)c4)cc23)c(-c2ccc(NC(=O)N(C)C)cc2)n1
Outline: as §1

[5] = compound: CN1CCC(CNc2ccc3ncc(-c4cccc(OC(F)(F)F)c4)n3n2)CC1
Outline: as §1

saracatinib = compound: CN1CCN(CCOc2cc(OC3CCOCC3)c3c(Nc4c(Cl)ccc5c4OCO5)ncnc3c2)CC1 [saracatinib]
Outline: as §1

sotrastaurin = compound: CN1CCN(c2nc(C3=C(c4c[nH]c5ccccc45)C(=O)NC3=O)c3ccccc3n2)CC1 [sotrastaurin]
Outline: as §1

Measured: log2 fold change

PPP2R5C isoform 4 (UniProt Q13362)
inactive: vemurafenib 0.029 | [1] 0.02 | barasertib -0.001 | [2] 0.018 | volasertib -0.002 | [3] 0.022 | [4] -0.02 | [5] -0.038 | saracatinib 0.017 | sotrastaurin -0.036

PES1 (UniProt O00541)
inactive: vemurafenib 0.009 | [1] 0.023 | barasertib -0.019 | [2] -0.074 | volasertib -0.04 | [3] 0.017 | [4] -0.043 | [5] 0.052 | saracatinib 0.007 | sotrastaurin 0.028

PRKAB2 (UniProt O43741)
active: [4] -0.85
inactive: vemurafenib 0.022 | [1] 0.104 | barasertib -0.081 | [2] 0 | volasertib -0.05 | [3] -0.094 | [5] 0.303 | saracatinib 0.029 | sotrastaurin 0.026

POLA1 (UniProt P09884)
inactive: vemurafenib 0.002 | [1] 0 | barasertib 0.042 | [2] 0.021 | volasertib -0.012 | [3] 0.03 | [4] -0.009 | [5] -0.016 | saracatinib -0.003 | sotrastaurin 0.004

PDE4DIP isoform 4 (UniProt Q5VU43)
UniProt Q5VU43, sequence (Q5VU43 whole entry, looked up): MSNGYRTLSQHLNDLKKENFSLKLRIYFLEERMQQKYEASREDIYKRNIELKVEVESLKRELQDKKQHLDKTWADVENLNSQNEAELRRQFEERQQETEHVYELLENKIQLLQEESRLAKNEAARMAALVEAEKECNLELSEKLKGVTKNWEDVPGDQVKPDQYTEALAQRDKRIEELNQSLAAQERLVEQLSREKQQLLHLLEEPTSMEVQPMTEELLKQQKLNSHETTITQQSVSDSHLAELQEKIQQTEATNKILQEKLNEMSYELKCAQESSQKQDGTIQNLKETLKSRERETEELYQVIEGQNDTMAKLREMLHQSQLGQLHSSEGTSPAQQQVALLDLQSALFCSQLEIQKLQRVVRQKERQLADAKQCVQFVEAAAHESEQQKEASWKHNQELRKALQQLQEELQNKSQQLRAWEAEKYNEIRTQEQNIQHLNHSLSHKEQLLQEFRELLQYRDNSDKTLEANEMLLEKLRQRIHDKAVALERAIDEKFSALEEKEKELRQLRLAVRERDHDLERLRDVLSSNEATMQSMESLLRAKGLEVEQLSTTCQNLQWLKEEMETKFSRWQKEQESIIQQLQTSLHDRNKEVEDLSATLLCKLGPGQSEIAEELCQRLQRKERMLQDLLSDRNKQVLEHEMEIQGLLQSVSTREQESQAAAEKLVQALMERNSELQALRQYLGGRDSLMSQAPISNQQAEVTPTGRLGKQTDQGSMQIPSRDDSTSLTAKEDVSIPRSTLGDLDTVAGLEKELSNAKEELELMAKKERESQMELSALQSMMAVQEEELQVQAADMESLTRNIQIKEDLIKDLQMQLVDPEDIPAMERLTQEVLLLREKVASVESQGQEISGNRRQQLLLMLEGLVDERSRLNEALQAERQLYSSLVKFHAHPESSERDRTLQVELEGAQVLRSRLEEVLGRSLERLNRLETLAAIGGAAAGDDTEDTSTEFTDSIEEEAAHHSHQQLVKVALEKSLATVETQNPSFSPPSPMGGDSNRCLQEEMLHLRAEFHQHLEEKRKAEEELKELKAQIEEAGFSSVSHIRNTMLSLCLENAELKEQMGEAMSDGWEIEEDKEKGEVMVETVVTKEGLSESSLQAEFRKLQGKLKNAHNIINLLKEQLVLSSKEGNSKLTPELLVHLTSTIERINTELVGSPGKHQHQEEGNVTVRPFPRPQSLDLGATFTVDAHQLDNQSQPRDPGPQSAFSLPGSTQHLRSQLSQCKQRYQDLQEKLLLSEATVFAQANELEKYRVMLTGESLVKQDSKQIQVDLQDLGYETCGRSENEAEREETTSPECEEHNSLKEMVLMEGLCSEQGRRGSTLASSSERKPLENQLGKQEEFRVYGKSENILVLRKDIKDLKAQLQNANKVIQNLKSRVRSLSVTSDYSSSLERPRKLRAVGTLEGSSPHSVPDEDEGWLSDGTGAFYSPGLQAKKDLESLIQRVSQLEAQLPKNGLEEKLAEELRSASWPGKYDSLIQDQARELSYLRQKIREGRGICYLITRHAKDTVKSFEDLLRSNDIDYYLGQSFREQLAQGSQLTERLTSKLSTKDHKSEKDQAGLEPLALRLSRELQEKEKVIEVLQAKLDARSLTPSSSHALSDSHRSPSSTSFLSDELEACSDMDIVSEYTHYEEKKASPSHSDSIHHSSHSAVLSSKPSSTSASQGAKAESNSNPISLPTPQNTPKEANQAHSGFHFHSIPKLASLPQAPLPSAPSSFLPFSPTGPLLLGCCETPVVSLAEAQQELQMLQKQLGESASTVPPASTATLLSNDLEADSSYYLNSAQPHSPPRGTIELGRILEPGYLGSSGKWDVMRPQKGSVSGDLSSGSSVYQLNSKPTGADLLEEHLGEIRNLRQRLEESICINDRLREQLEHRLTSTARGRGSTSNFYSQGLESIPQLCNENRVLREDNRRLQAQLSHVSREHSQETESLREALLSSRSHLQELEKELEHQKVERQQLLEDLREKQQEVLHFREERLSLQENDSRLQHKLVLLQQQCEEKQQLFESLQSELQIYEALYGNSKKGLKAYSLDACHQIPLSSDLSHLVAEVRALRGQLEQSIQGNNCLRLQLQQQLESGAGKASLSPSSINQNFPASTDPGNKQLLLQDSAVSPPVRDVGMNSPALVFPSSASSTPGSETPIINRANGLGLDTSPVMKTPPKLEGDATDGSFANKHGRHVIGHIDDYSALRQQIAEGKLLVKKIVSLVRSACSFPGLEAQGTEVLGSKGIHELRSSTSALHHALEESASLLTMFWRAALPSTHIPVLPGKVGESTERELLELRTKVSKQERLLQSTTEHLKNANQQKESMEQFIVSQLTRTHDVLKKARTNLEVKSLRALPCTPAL
inactive: vemurafenib 0.027 | [1] 0.011 | barasertib 0.092 | [2] 0.046 | volasertib 0.025 | [3] 0.04 | [4] -0.04 | [5] -0.005 | saracatinib 0.034 | sotrastaurin -0.014

PLEKHO2 (UniProt Q8TD55)
inactive: vemurafenib 0.034 | [1] 0.247 | barasertib 0.161 | [2] 0.068 | volasertib 0.151 | [3] 0.126 | [4] 0.136 | [5] 0.016 | saracatinib 0.278 | sotrastaurin -0.054

PIP4K2C (UniProt Q8TBX8)
inactive: vemurafenib 0.039 | [1] -0.028 | barasertib -0.045 | volasertib 0.206 | [3] 0.103 | [4] -0.114 | [5] 0.225 | saracatinib -0.01 | sotrastaurin -0.019
active: [2] 0.463

PDS5A (UniProt Q29RF7)
UniProt Q29RF7, sequence (Q29RF7 whole entry, looked up): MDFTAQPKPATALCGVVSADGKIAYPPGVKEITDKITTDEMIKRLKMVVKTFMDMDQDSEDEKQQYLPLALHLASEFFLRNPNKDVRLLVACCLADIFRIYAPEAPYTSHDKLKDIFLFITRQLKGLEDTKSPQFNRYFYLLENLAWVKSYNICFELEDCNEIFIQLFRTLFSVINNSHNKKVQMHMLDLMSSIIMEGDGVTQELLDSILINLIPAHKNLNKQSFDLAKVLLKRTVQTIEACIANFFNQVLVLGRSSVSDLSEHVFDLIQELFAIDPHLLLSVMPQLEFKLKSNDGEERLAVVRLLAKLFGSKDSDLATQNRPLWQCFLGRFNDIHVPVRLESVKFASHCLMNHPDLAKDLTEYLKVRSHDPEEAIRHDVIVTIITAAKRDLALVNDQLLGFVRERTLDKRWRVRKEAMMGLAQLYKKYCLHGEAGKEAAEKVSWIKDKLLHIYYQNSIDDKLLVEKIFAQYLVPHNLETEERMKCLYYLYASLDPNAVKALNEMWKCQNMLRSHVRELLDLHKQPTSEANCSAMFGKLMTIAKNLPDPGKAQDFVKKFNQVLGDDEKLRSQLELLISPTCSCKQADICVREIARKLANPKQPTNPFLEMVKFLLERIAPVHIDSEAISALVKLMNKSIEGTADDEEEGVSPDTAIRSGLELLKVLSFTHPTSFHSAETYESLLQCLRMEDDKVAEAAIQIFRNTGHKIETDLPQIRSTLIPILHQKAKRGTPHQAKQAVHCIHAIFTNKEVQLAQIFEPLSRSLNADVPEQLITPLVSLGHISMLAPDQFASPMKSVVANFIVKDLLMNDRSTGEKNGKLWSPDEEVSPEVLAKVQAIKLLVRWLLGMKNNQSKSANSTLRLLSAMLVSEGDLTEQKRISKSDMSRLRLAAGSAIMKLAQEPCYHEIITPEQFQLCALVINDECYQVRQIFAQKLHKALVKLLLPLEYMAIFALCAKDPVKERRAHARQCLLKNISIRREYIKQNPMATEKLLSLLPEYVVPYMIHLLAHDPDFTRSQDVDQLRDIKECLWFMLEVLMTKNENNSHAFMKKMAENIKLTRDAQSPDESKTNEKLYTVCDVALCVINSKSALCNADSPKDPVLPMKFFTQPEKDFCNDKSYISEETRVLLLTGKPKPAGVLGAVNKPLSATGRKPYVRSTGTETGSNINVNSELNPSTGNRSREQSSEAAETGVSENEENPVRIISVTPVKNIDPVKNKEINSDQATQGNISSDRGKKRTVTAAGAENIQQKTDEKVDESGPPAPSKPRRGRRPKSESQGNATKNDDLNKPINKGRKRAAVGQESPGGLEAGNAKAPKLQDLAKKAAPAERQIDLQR
inactive: vemurafenib 0.023 | [1] 0.031 | barasertib 0.064 | [2] -0.057 | volasertib -0.029 | [3] 0.054 | [4] -0.12 | [5] -0.019 | saracatinib 0.007 | sotrastaurin 0.026

PRC1 (UniProt O43663)
inactive: vemurafenib 0.048 | [1] 0.03 | barasertib 0.063 | [2] -0.057 | volasertib -0.028 | [3] 0 | [4] -0.004 | [5] -0.094 | saracatinib 0.025 | sotrastaurin 0.005

POLR2F (UniProt P61218)
active: [4] 1.25
inactive: vemurafenib 0.077 | [1] -0.018 | barasertib 0.034 | [2] -0.043 | volasertib 0.036 | [3] 0.078 | [5] -0.211 | saracatinib -0.042 | sotrastaurin 0.02

PTK2B (UniProt Q14289)
inactive: vemurafenib 0.001 | [1] -0.03 | barasertib -0.013 | [2] 0.118 | volasertib 0.022 | [3] -0.044 | [4] 0.001 | [5] 0.107 | saracatinib 0.019 | sotrastaurin 0.033

PFDN2 (UniProt Q9UHV9)
active: [4] 0.471
inactive: vemurafenib -0.049 | [1] 0 | barasertib 0.064 | [2] -0.022 | volasertib 0.029 | [3] 0.082 | [5] -0.049 | saracatinib 0.009 | sotrastaurin 0.039

PIP4K2B (UniProt P78356)
active: [2] 0.21
inactive: vemurafenib 0.016 | [1] 0.012 | barasertib -0.045 | volasertib 0.092 | [3] 0.038 | [4] 0.048 | [5] 0.065 | saracatinib -0.045 | sotrastaurin -0.009

PIP4P2 (UniProt Q8N4L2)
inactive: vemurafenib 0.038 | [1] 0.031 | barasertib 0.311 | [2] 0.039 | volasertib 0.01 | [3] -0.016 | [4] 0.022 | [5] 0.03 | saracatinib 0.038 | sotrastaurin -0.16

POGK (UniProt Q9P215)
UniProt Q9P215, sequence (Q9P215 whole entry, looked up): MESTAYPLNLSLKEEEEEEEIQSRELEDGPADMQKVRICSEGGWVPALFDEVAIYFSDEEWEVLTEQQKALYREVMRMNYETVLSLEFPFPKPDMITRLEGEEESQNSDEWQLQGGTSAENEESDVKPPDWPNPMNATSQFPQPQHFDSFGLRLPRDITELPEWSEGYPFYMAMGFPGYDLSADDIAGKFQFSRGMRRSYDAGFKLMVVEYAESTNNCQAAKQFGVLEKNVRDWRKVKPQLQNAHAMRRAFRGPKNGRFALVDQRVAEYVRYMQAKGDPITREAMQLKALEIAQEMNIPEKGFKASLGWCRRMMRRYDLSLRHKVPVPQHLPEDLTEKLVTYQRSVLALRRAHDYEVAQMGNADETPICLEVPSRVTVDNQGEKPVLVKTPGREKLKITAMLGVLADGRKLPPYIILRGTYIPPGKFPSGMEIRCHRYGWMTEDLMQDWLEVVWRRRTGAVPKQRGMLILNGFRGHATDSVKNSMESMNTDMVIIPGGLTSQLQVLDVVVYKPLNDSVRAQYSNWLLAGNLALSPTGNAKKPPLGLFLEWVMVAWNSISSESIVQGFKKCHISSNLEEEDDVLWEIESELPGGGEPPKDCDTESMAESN
inactive: vemurafenib -0.035 | [1] 0.114 | barasertib 0.011 | [2] -0.005 | volasertib 0.033 | [3] -0.027 | [5] 0.034 | saracatinib 0.017 | sotrastaurin 0.013
active: [4] -0.397

PUM1 isoform 3 (UniProt Q14671)
inactive: vemurafenib -0.07 | [1] 0.013 | barasertib 0.068 | [2] 0.031 | volasertib -0.063 | [3] 0.03 | [4] 0.045 | [5] -0.084 | saracatinib 0.039 | sotrastaurin 0.016

POMP (UniProt Q9Y244)
inactive: vemurafenib -0.022 | [1] 0.001 | barasertib -0.034 | [2] 0.039 | volasertib -0.007 | [3] -0.028 | [4] 0.065 | [5] -0.061 | saracatinib 0.056 | sotrastaurin -0.064

PHACTR4 isoform 2 (UniProt Q8IZ21)
inactive: vemurafenib 0.011 | [1] 0.011 | barasertib -0.008 | [2] 0.065 | volasertib 0.023 | [3] -0.003 | [5] -0.178 | saracatinib 0 | sotrastaurin 0.013
active: [4] 0.836

PGLS (UniProt O95336)
inactive: vemurafenib -0.033 | [1] -0.027 | barasertib 0.067 | [2] -0.055 | volasertib 0.027 | [3] 0.036 | [4] 0.051 | [5] -0.114 | saracatinib 0.039 | sotrastaurin 0.006

PRAME (UniProt P78395)
inactive: vemurafenib 0.028 | [1] -0.012 | barasertib 0.003 | [2] -0.086 | volasertib -0.009 | [3] 0.017 | [4] -0.058 | [5] 0.011 | saracatinib 0 | sotrastaurin 0.018

PPP3CA isoform 2 (UniProt Q08209)
inactive: vemurafenib -0.008 | [1] -0.037 | barasertib 0.025 | [2] 0.046 | volasertib -0.005 | [3] 0.032 | [4] 0.115 | [5] -0.182 | saracatinib 0 | sotrastaurin -0.005

PRKCD (UniProt Q05655)
inactive: vemurafenib -0.006 | [1] -0.118 | barasertib 0.057 | [2] 0.008 | volasertib -0.041 | [3] -0.014 | [4] 0.012 | [5] 0.021 | saracatinib -0.005 | sotrastaurin 0.058

PRIM1 (UniProt P49642)
inactive: vemurafenib -0.036 | [1] 0.022 | barasertib 0.031 | [2] -0.089 | volasertib -0.069 | [3] 0.062 | [4] -0.008 | [5] -0.029 | saracatinib -0.002 | sotrastaurin 0.007

PDAP1 (UniProt Q13442)
active: [4] -0.267
inactive: vemurafenib -0.026 | [1] -0.01 | barasertib -0.064 | [2] 0.069 | volasertib 0.04 | [3] -0.043 | [5] 0.159 | saracatinib -0.002 | sotrastaurin -0.02

PIK3R2 (UniProt O00459)
inactive: vemurafenib -0.032 | [1] 0 | barasertib -0.002 | [2] 0.128 | volasertib -0.003 | [3] 0.071 | [4] -0.018 | [5] 0.289 | saracatinib -0.014 | sotrastaurin 0.091

PHLDB1 (UniProt Q86UU1)
inactive: vemurafenib -0.071 | [1] 0.162 | barasertib 0.01 | [2] 0.033 | volasertib -0.044 | [3] 0.001 | [4] 0.095 | [5] -0.014 | saracatinib 0.005 | sotrastaurin -0.049

PRKAR2B (UniProt P31323)
UniProt P31323, sequence (P31323 whole entry, looked up): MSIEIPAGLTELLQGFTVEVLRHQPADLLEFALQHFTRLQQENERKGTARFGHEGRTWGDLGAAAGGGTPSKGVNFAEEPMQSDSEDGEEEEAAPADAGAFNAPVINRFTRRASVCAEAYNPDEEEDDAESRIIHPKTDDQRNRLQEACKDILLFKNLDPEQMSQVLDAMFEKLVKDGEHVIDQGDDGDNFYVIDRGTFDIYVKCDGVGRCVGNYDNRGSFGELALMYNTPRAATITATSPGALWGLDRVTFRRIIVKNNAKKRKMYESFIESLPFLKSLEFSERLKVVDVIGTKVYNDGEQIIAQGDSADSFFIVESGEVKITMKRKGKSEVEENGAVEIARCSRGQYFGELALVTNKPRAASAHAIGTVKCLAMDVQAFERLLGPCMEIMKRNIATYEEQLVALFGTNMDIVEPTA
inactive: vemurafenib 0.01 | [1] 0 | barasertib 0.053 | [2] -0.028 | volasertib -0.043 | [3] -0.032 | [4] 0.051 | saracatinib 0.007 | sotrastaurin -0.17
active: [5] -0.26

PDF (UniProt Q9HBH1)
inactive: vemurafenib -0.012 | [1] 0.03 | barasertib 0.028 | [2] -0.118 | volasertib -0.004 | [3] 0.01 | [4] -0.014 | [5] -0.181 | saracatinib 0.032 | sotrastaurin -0.02

PRKACB isoform 2 (UniProt P22694)
inactive: vemurafenib -0.077 | [1] -0.016 | barasertib 0.013 | [2] -0.021 | volasertib -0.01 | [3] -0.072 | [4] -0.021 | [5] 0.125 | saracatinib 0.012 | sotrastaurin 0.175

PIR (UniProt O00625)
UniProt O00625, sequence (O00625 whole entry, looked up): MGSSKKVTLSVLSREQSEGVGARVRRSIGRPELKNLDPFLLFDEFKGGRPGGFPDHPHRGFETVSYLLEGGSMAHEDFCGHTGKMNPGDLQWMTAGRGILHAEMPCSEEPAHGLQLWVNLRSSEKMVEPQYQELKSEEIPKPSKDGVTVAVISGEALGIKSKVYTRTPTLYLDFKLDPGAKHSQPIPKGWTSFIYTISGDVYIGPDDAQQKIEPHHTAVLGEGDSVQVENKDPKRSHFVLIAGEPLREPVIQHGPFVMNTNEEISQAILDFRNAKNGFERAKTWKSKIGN
inactive: vemurafenib -0.023 | [1] 0.098 | barasertib -0.005 | [2] 0.025 | volasertib 0.019 | [3] -0.055 | [4] 0.205 | [5] -0.024 | saracatinib -0.006 | sotrastaurin -0.028
